The record followed here is PubChem BioAssay (NCATS).

Inconclusive results are not listed. The source made the active and inactive calls. Calls follow the shape of the dose curve; as a rule, active = well fitted cell-killing curve with a large enough effect; inconclusive = small, poorly fitted or top-dose-only effect; inactive = flat fitted curve, though single readings scatter.
Potency is read from the fitted curve at half-maximal effect.

The nature of the test: qHTS of pediatric cancer cell lines to identify multiple opportunities for drug repurposing: Primary screen for DAOY cells (AID 1347090). Also: nearly all actives have a fitted effect of over 55% in size. The note with it: DAOY medulloblastoma viability, CellTiter-Glo luminescence, 48 h; series mostly up to 46 µM; activity change, negative = cytotoxic: at the top concentration. The text has this:
Drug repurposing or repositioning has been offered as a strategy for drug development in oncology programs. This approach has special potential for childhood cancers and other rare or orphan diseases, where the expected return on new drug development has been a disincentive to pharmaceuticals.
In this project we exploit the poly-pharmacology of drugs to discover new indications via phenotypic screening of a panel of 19 well-characterized cell lines derived from solid tumors seen in children and adolescents. The goal is to identify approved drugs with previously unrecognized anticancer properties that has the potential to reveal new mechanisms and biological processes involved in carcinogenesis or drug resistance. We employed a titration-based paradigm (quantitative high-throughput screening or qHTS), where all compounds were tested at multiple concentrations for their effect on cell viability. Concentration-response curves (CRCs) were derived directly from the primary screen, and both potency and efficacy values were used to identify compounds with robust bioactivity profiles. We screened the NIH Chemical Genomics Center (NCGC) Pharmaceutical Collection (NPC) and Mechanism Interrogation Plate (MIPE) small molecule collections of approved and investigational compounds against these cell lines; and measured metabolically active cells after 48 hours of compound treatment as a proxy for cell viability.
Assay Submitter: Nathalia J. Martinez, National Center for Advancing Translational Sciences, National Institutes of Health, Rockville, MD, USA; email: natalia.martinez@nih.gov
[1] Shen, M et al. Quantitative high-throughput phenotypic screening of pediatric cancer cell lines identifies multiple opportunities for drug repurposing. Oncotarget 2017 Dec 19;9(4):4758-4772. PMID 29435139.
The cells were obtained from University of North Carolina (UNC), Pediatric Preclinical Testing Program (PPT), and Coriell Institute (CI).
qHTS cell viability assay:
Cells were assayed in growth media at a density of 500-1,000 cells/well. Five microliters of cells were dispensed into 1,536-well, white, solid-bottom, TC-treated plates (Greiner Bio One) using a multidrop dispenser and incubated at 37 degrees C, 5% CO2, under a humidified atmosphere for 5 hours. Twenty-three nanoliters of compounds and controls (neutral control DMSO or positive control bortezomib at final concentration of 2.3 µM) were subsequently transferred by Kalypsys pintool. For primary screens, the MIPE collection was tested at 11-point dilutions (final concentrations range from 0.78 nM to 46 µM) and the NPC collection at 8-point dilutions (final concentrations range from 0.59 nM to 46 µM). Compounds tested in follow-up screens were assayed at 11-point dilutions. Cells were incubated for 48 hours, followed by addition of 3 uL of CellTiter-Glo (Promega). After a 15 min incubation at room temperature, samples were analyzed for luminescence intensity using a ViewLux High-throughput CCD imager equipped with clear filters.
For `CN[C@@H](C)C(=O)N[C@H]1CN(C(=O)CC(C)C)CC[C@H]2CC[C@@H](C(=O)NC(c3ccccc3)c3ccccc3)N2C1=O`, the Potency was 2.35 µM (active).
As to `Cc1cnc(C(=O)O)c[n+]1[O-]`, the “activity change, negative = cytotoxic” value was -3.1% (inactive).
Regarding `O=C(O)C=Cc1ccc(O)c(O)c1`, the Potency is 7.43 µM (active).
With `COC1CCC(N(C(=O)C2CCC(C)CC2)c2cc(C3=CCCCC3)sc2C(=O)O)CC1` (stereo not given), the “activity change, negative = cytotoxic” value is -6.24% (inactive).
On the same count and under the same terms, next, `CON=C(C(=O)N[C@@H]1C(=O)N2C(C(=O)OCOC(=O)C(C)(C)C)=C(C=Cc3scnc3C)CS[C@H]12)c1csc(N)n1`: 12.1% (inactive); `Cn1c(N2CCCCS2(=O)=O)nc(C(=O)NCc2ccc(F)cc2)c(O)c1=O`: -8.41% (inactive).
For `O=C1Nc2ccc(Cl)cc2C(C#CC2CC2)(C(F)(F)F)O1` (stereo not given), the Potency is 29.6 µM (active).
Turning to `O=c1c(-c2ccc(O)cc2)coc2cc(O[C@@H]3O[C@H](CO)[C@H](O)[C@H](O)[C@H]3O)ccc12`, the “activity change, negative = cytotoxic” value is -6.4% (inactive).
Still for that read-out and setting: the value for `CC(C)(C)OC(=O)N[C@H]1CCCCCC=C[C@@H]2C[C@@]2(C(=O)NS(=O)(=O)C2CC2)NC(=O)[C@@H]2C[C@@H](OC(=O)N3Cc4cccc(F)c4C3)CN2C1=O` was 7.18% (inactive).
Turning to `CN1C[C@H]2c3ccccc3Oc3ccc(Cl)cc3[C@@H]2C1`, the Potency result is “inactive”.
In the case of `CC1(C)CCC(CN2CCN(c3ccc(C(=O)NS(=O)(=O)c4ccc(NCC5CCOCC5)c([N+](=O)[O-])c4)c(Oc4cnc5[nH]ccc5c4)c3)CC2)=C(c2ccc(Cl)cc2)C1`, the Potency was 14.8 µM (active).
Regarding `O=c1c(-c2ccc(O)cc2)coc2cc(OC3O[C@H](CO)[C@H](O)[C@H](O)[C@H]3O)cc(O)c12` (stereo not given in full), the Potency was 3.72 µM (active).
Same read-out and setting: next, `CC(C)OC(=O)C(C)(C)Oc1ccc(C(=O)c2ccc(Cl)cc2)cc1`: “inactive”.
As to `CC(C)(C)COc1ccc(-n2cc(C(=O)O)cn2)cc1C#N`, the “activity change, negative = cytotoxic” value was -9.74% (inactive).
On the same count and under the same terms, the value for `CC(C)(C)NC(=O)Nc1cccc(Nc2ncc(F)c(NC(C)(C)CO)n2)c1` was -18.3% (inactive); that for `N#CC1(c2ccc(NC(=O)c3cccnc3NCc3ccncc3)cc2)CCCC1` was -19% (inactive); that for `O=C(O)c1ccc(-c2cc3cccnc3c(-c3ccc4nonc4c3)n2)cc1` was -21.9% (inactive).
Same read-out and setting: next, `Clc1ccc(-c2nc3sccn3c2C=NOCc2ccc(Cl)c(Cl)c2)cc1`: -14.8% (inactive); `CN(C)CCC=C1c2ccccc2COc2ccc(CC(=O)O)cc21`: -28.4% (inactive); `N[C@@]1(C(=O)O)CS(=O)(=O)[C@H]2[C@H](C(=O)O)[C@H]21`: -18.3% (inactive).
For the compound `COc1ccc(-c2coc3cc(O)ccc3c2=O)cc1`, the “activity change, negative = cytotoxic” value is -7.27% (inactive).
Take `NC(=O)NN=Cc1ccc([N+](=O)[O-])o1`: the “activity change, negative = cytotoxic” value is -7.12% (inactive).
On the same count and under the same terms, next, `CO[C@H]1C=CO[C@@]2(C)Oc3c(C)c(O)c4c(O)c(c5c(c4c3C2=O)NC2(CCN(CC(C)C)CC2)N=5)=NC(=O)C(C)=CC=C[C@H](C)[C@H](O)[C@@H](C)[C@@H](O)[C@@H](C)[C@H](OC(C)=O)[C@H]1C`: 1.11% (inactive).
As for `O=C(Nc1ccccc1-c1cn2c(CN3CCNCC3)csc2n1)c1cnc2ccccc2n1`, the Potency is 23.5 µM (active).
As for `CC(C)C[C@H](CC(=O)O)C(=O)N[C@@H](Cc1c[nH]c2ccccc12)C(=O)N[C@@H](C)c1ccccc1`, the “activity change, negative = cytotoxic” value was -18.7% (inactive).
For the compound `COc1cccc2c1CCCC2CCCN1CCN(C2CCCCC2)CC1` (stereo not given), the “activity change, negative = cytotoxic” value was -19.2% (inactive).
Regarding `O=C(Nc1c(Cl)cncc1Cl)c1ccc(OC(F)F)c(OCC2CC2)c1`, the “activity change, negative = cytotoxic” value was 5.34% (inactive).
For `C[C@H](NC(=O)c1sccc1OCc1ccc(Cl)cc1)c1ccccc1`, the Potency is 18.7 µM (active).
As to `CO[C@H]1C[C@@H]2CC[C@@H](C)[C@@](O)(O2)C(=O)C(=O)N2CCCC[C@@H]2C(=O)O[C@H]([C@H](C)C[C@@H]2CC[C@H](OCCO)[C@H](OC)C2)CC(=O)[C@H](C)C=C(C)[C@@H](O)[C@@H](OC)C(=O)[C@H](C)C[C@H](C)C=CC=CC=C1C`, the “activity change, negative = cytotoxic” value was -34.3% (inactive).
On to `CC[C@H]1OC(=O)[C@H](C)[C@@H](O[C@H]2C[C@@](C)(OC)[C@@H](O)[C@H](C)O2)[C@H](C)[C@@H](O[C@@H]2O[C@H](C)C[C@H](N(C)C)[C@@H]2O)[C@](C)(O)C[C@@H](C)CN(C)[C@H](C)[C@@H](O)[C@]1(C)O`, for which the “activity change, negative = cytotoxic” value is 2.35% (inactive).
The same measure, in the same setting: the value for `NS(=O)(=O)c1ccc(NC2=CC(=O)c3ccccc3C2=O)cc1` was -16.5% (inactive).
For the compound `COc1cc2ncnc(-n3nc(-c4ccccn4)nc3N)c2cc1OC`, the Potency was 18.7 µM (active).
Regarding `O=C(O)CCC1CCC(c2cc(F)ccc2F)(S(=O)(=O)c2ccc(Cl)cc2)CC1` (stereo not given), the Potency was 11.8 µM (active).
The same measure, in the same setting: next, `CN1CCN(CCOc2cc(OC3CCOCC3)c3c(Nc4c(Cl)ccc5c4OCO5)ncnc3c2)CC1`: 18.7 µM (active); `Clc1ccc(C(c2ccc(Cl)cc2)n2cc[n+](CC(OCc3ccc(Cl)cc3Cl)c3ccc(Cl)cc3Cl)c2)cc1` (stereo not given): 23.5 µM (active).
Regarding `CCN(CC)CCOC(=O)c1ccc(N)cc1`, the “activity change, negative = cytotoxic” value is 7.96% (inactive).
`Nc1ncnc2ccccc12`: the Potency was 18.7 µM (active).
With `O=C(CCN1CCN(C(=O)OCc2cc(Cl)cc(Cl)c2)CC1)c1ccc2[nH]c(=O)oc2c1`, the “activity change, negative = cytotoxic” value was -3.47% (inactive).
Still for that read-out and setting: next, `CO[C@H]1C[C@@H]2CC[C@@H](C)[C@@](O)(O2)C(=O)C(=O)N2CCCC[C@@H]2C(=O)O[C@H]([C@@H](C)C[C@@H]2CC[C@H](O)[C@H](OC)C2)CC(=O)[C@H](C)C=C(C)[C@@H](O)[C@@H](OC)C(=O)[C@H](C)C[C@H](C)C=CC=CC=C1C`: -23.1% (inactive).
Same read-out and setting: next, `CN(C)c1cc(NC(=O)CNC(C)(C)C)c(O)c2c1C[C@@H]1C[C@H]3[C@H](N(C)C)C(=O)C(C(N)=O)=C(O)[C@@]3(O)C(=O)C1=C2O`: -5.27% (inactive).
